About 400 (0.14%) of roughly 290,000 compounds were called active. No stated cut-off is given here; in the data, active means inhibition above about 12%; inactive means the rest. The sample as a whole holds a higher share of actives than the screen did.

This assay has as its target Replicase polyprotein 1ab (Severe acute respiratory syndrome coronavirus) (UniProt P0C6X7). Nature of the assay: SARS-CoV 3CLpro protease inhibitors, primary screen, biochemical, quenched FRET (AID 1706). Conditions: recombinant SARS-CoV 3CLpro, quenched FRET peptide cleavage; at 6 µM; active compounds read high.
On to `O=C(CN1C(=O)C2C3C=CC(C3)C2C1=O)NCC1COc2ccccc2O1` (stereo not drawn), for which the inhibition was 2.22% (inactive).

For the compound `CC(=O)Nc1ccc(S(=O)(=O)N(C)CC(=O)NCCC2=CCCCC2)cc1`, the inhibition was -0.77% (inactive). The same measure for `O=C(Nc1ccc(S(=O)(=O)N2CCCCC2)cc1)C1CC(=O)N(c2ccc(F)cc2)C1` (stereo not drawn): 1.61% (inactive). For `COc1ccc(N2CC(C(=O)NCCS(=O)(=O)N3CCN(c4ccccc4)CC3)CC2=O)cc1` (stereo not drawn), the inhibition is 0.28% (inactive). The same measure for `O=C(O)c1ccc(NC(=O)c2cn(-c3ccccc3)nc2-c2ccc(Cl)cc2)cc1`: 12.7% (active); for `COc1ccc(CCNC(=O)/C(C#N)=C2\N=C(NC(=O)c3cccs3)c3ccccc32)cc1`: 1.64% (inactive). Next, `COc1cc(CCC(=O)N2CCN(c3ccccc3Cl)CC2)cc(OC)c1OC`: -0.35% (inactive); `CSc1ncccc1C(=O)NCc1ccccc1Cl`: 0.88% (inactive).

Regarding `O=C1CCC(=O)N(c2ccccc2)N1`, the inhibition was 2.8% (inactive). Take `Cc1ccc(-c2nc(-c3cccnc3)sc2CC(=O)Nc2ccc(C)c(Cl)c2)cc1`: the inhibition is -0.63% (inactive). The same measure for `COc1ccc(NC(C(=O)Nc2cccc(C(C)=O)c2)c2ccccc2)cc1` (stereo not drawn): 1.08% (inactive); for `Cc1ccc2c(c1)C1CN(C)CCC1N2S(=O)(=O)c1ccc(Oc2ccc([N+](=O)[O-])cc2)cc1` (stereo not drawn): 0.21% (inactive); for `CC(=O)N1CCN(C(=O)C2(NC(=O)Nc3ccc(C)cc3)CCCCC2)CC1`: -11.2% (inactive).

As for `COc1ccc([N+](=O)[O-])cc1NCC(=O)c1ccc(C)cc1`, the inhibition was -0.37% (inactive). The same measure for `O=C(CCc1nnc2ccc(NCc3ccccc3Cl)nn12)NCC1CCN(C2CCCC2)C1` (stereo not drawn): 2.8% (inactive); for `CC(=O)c1cc(C#N)c(N2CCCCC2)nc1C`: 5.03% (inactive); for `COc1cccc(CN(C)CC(O)COC(c2ccccc2)c2ccccc2C)c1` (stereo not drawn): -1.74% (inactive). The same measure for `O=C(NC(Cc1ccccc1)C(=O)O)/C(=C\c1ccccc1)NC(=O)c1ccco1` (stereo not drawn): 1.59% (inactive); for `Clc1ccc(Cc2nn3c(-c4ccncc4)nnc3s2)cc1`: 2.77% (inactive); for `O=S(=O)(Nc1ccccc1)c1ccc(NS(=O)(=O)c2cccs2)cc1`: 2.66% (inactive). With `Cn1nc(-c2ccc(N3CCOCC3)c(NC(=O)c3ccccc3)c2)c2ccccc2c1=O`, the inhibition was -4% (inactive). The same measure for `CCN(CC)S(=O)(=O)c1ccc(Cl)c(C(=O)NCCN2CCOCC2)c1`: -0.28% (inactive); for `CN(CC(=O)Nc1cccc(F)c1)CC(=O)Nc1cccc([N+](=O)[O-])c1`: 0.23% (inactive).

Turning to `Cc1c(C(=O)NCCN2CCOCC2)sc2nc(-c3ccc(F)cc3)cn12`, the inhibition was 3.35% (inactive). Regarding `CC(Sc1nnc(CNC(=O)c2ccccc2F)n1C)C(=O)Nc1nccs1` (stereo not drawn), the inhibition was -0.59% (inactive). Turning to `Cc1c(C(=O)NCC(c2ccco2)N2CCCC2)oc2ccc(Cl)cc12` (stereo not drawn), the inhibition was -1.9% (inactive). As to `Cc1cc(C)cc(C(=O)NCCN2CCOCC2)c1`, the inhibition is -2.25% (inactive). The same measure for `CC(C)c1ccccc1OCC(O)CN(CC(O)COc1cccc2ccccc12)C(C)C` (stereo not drawn): 3.86% (inactive). The same measure for `CC1CCN(Cc2nc3c(c(=O)n(C)c(=O)n3C)n2CCc2ccccc2)CC1`: 0.08% (inactive); for `Cc1ccc(CS(=O)(=O)CCC(=O)NCc2ccc(F)cc2)cc1`: -1.28% (inactive); for `O=C(Cc1ccc(Br)cc1)NCCN1CCOCC1`: -3.15% (inactive).

As to `COc1ccc(C(CNC(=O)c2cc3c(s2)CCCC3)N2CCOCC2)cc1` (stereo not drawn), the inhibition was 0.58% (inactive). The same measure for `O=C(O)c1ccccc1CSc1nc2ccccc2s1`: 9.25% (inactive); for `Cc1ccc(CNC(=O)C2(C(F)(F)F)C/C(=C\Cc3ccccc3)CCCO2)o1` (stereo not drawn): 2.14% (inactive). As for `CC(C)c1ccc(N(C(=O)c2ccco2)C(C(=O)NC2CCCC2)c2cccnc2)cc1` (stereo not drawn), the inhibition was 50.8% (active).

As to `COc1ccc(Cc2nc3ccc(C(=O)N4CCC(N(C)C)C4)cc3o2)cc1` (stereo not drawn), the inhibition was -1.77% (inactive). The same measure for `CCc1nonc1NC(=O)c1oc2ccc(Cl)cc2c1C`: -1.85% (inactive); for `COc1cccc(NC(=O)CN2CCN(CC(=O)Nc3ccccc3Cl)CC2)c1`: -3.69% (inactive). The same measure for `COc1cc(C(=O)NCCOC(=O)c2cccc(N(C)C)c2)cc(OC)c1OC`: 0.81% (inactive).

As for `O=C1c2ccccc2C(=O)N1CCOc1ccc(F)cc1`, the inhibition was -2.34% (inactive). Next, `Cc1ccc2c(c1)sc1ncc(NC(=O)c3ccccc3)c(=O)n12`: -0.46% (inactive); `COc1ccc(CNC(=O)c2cc(=O)c3c(C)cc(C)cc3o2)cc1`: 6.16% (inactive); `Nc1ncc(CN2CCCC(C(=O)Nc3ccc(-c4ccco4)cc3)C2)cn1` (stereo not drawn): -4.02% (inactive). The same measure for `O=C(NCCc1ccc(Cl)cc1)c1cccc(N2CCCC2=O)c1`: 3.05% (inactive); for `Cc1ccc(OCC(=O)Nc2ccc(C(=O)O)cc2NC(=O)COc2ccc(C)c(C)c2)cc1C`: 14.3% (active). The same measure for `O=C(NCCc1ccccc1Cl)C1CCC(=O)N(CCCc2ccccc2)C1` (stereo not drawn): 0% (inactive).

On to `CC(Oc1ccccc1)C(=O)Nc1c2c(nn1-c1ccccc1)CS(=O)C2` (stereo not drawn), for which the inhibition was -1.62% (inactive).

Turning to `CCOC(=O)C1CCCN(CCSc2ccc(C)cc2)C1` (stereo not drawn), the inhibition is -2.08% (inactive).

On to `CC(C)CCN1CCN(Cc2cn[nH]c2C2CCCCC2)CC1CCO` (stereo not drawn), for which the inhibition was 1.66% (inactive). The same measure for `CC(C)(C)C1CCC(C(=O)NCC(c2cccs2)N2CCOCC2)CC1` (stereo not drawn): 4.8% (inactive); for `Cc1oc2c(F)c(F)c(F)c(F)c2c1S(=O)(=O)Nc1cccc(C(F)(F)F)c1`: 17.6% (active). For `CCc1ccc(-n2c(SCc3cc(=O)n4cc(Br)ccc4n3)nc3[nH]ncc3c2=O)cc1`, the inhibition was 0.2% (inactive).

`O=C(O)/C=C/c1cn(Cc2ccccc2)nc1-c1cccs1`: the inhibition is 3.03% (inactive). The same measure for `CCOC(=O)CN(Cc1ccc(OC)c(OC)c1)S(=O)(=O)c1ccc(OC)cc1`: 4.93% (inactive); for `CCCCCCCCCCCCN1C(=O)CSC1c1cccnc1` (stereo not drawn): 0.63% (inactive). The same measure for `COC(=O)c1cc(NC(=O)Cc2ccccc2[N+](=O)[O-])ccc1Cl`: 13.9% (active).

With `CCCCNC(=O)N(O)C1N(/N=C/c2ccc(N(C)C)cc2)C(=S)SC1(C)C` (stereo not drawn), the inhibition was 77.3% (active).

As to `COc1ccccc1C(=O)NCc1nnc(SC(C)C(=O)Nc2nccs2)n1C` (stereo not drawn), the inhibition was 1.41% (inactive). As to `CCc1nnc(NC(=O)[C@@H](NC(=O)c2cccc(C)c2)C(C)C)s1`, the inhibition was 4.69% (inactive).

Turning to `O=c1cc(-c2ccccc2)nc(N2CCCCC2)[nH]1`, the inhibition was 3.63% (inactive).

As to `c1ccc2c(-c3nn4nnnc4c4ccccc34)cccc2c1`, the inhibition is -0.16% (inactive). In the case of `CN1CCN(C(=O)c2ccc(NS(=O)(=O)c3ccccc3)cc2)CC1`, the inhibition was -0.96% (inactive).

For `CCNS(=O)(=O)c1ccc(CCC(=O)N2CCN(c3cc(Cl)ccc3C)CC2)cc1`, the inhibition was 0.81% (inactive). Next, `CC(C)c1ccc(C2C(C(=O)c3ccco3)=C(O)C(=O)N2CC2CCCO2)cc1` (stereo not drawn): -0.41% (inactive).

Turning to `C[C@H](NC(=O)C1CC(=O)N(c2ccc3c(c2)OCCO3)C1)C(=O)N1CCC(C(=O)O)CC1` (stereo partly drawn), the inhibition is 2.21% (inactive). Next, `COc1cccc(-c2noc(C3CCCN(C(=O)c4ccc(F)cc4)C3)n2)c1` (stereo not drawn): 2.89% (inactive); `CN(C)/N=C/c1cn(-c2ccccc2)nc1-c1cccnc1`: 9.07% (inactive).

Regarding `Cc1cc(CNCc2c(C(=O)N(C)Cc3ccccc3)nc3ccccn23)nn1C`, the inhibition is -0.39% (inactive). Consider `COC(=O)COc1cccc2c(=O)n(CC(=O)NCCc3ccc(OC)c(OC)c3)ccc12`, for which the inhibition was 4.26% (inactive). Take `O=C(NCCCn1ccnc1)c1cc2c(s1)CCCC2`: the inhibition is -1.18% (inactive).

As to `COC(=O)c1ccc2c(=O)n(CCN3CCOCC3)c(SCC(=O)Nc3cccc(OC)c3)nc2c1`, the inhibition is -4.67% (inactive). On to `Cc1ccc(NS(=O)(=O)c2ccc3c(c2)oc(=O)n3C)c(C)c1`, for which the inhibition is 8.19% (inactive).

In the case of `O=C(NC1CCCC1)C(c1ccco1)N(C(=O)c1ccco1)c1ccc(F)cc1` (stereo not drawn), the inhibition was -3.74% (inactive). Next, `O=C1C(=O)N(CC2COc3ccccc3O2)c2ccccc21` (stereo not drawn): 23.4% (active); `Cc1ccc(S(=O)(=O)N(CC(=O)NCc2ccco2)c2ccccc2C)cc1`: -1.63% (inactive); `Cc1cccc([C@@H]2[C@@H]3C(=O)N(Cc4ccccc4)C(=O)[C@@H]3[C@]3(C)C(=O)N(c4ccc(Br)cc4)C(=O)N23)c1`: -2.23% (inactive). Next, `COc1cccc(CNS(=O)(=O)c2cc3c(cc2C)n(C)c(=O)c(=O)n3C)c1`: 3.5% (inactive). Turning to `CC(C)(C)C(=O)NC1CC2CCCC(C1)N2C(=O)Nc1ccccc1F` (stereo not drawn), the inhibition is -4.3% (inactive).

`O=C(NCc1ccc(F)cc1)C1CCN(C(=O)Nc2ccc(F)cc2)CC1`: the inhibition was 5.05% (inactive).

In the case of `C=C(C)COc1ccc(-c2n[nH]c(C)c2-c2ccccc2OC)c(O)c1`, the inhibition is 11.1% (inactive). As to `COc1ccccc1/C=C/C(=O)NC(=S)N1CCOCC1`, the inhibition was 2.02% (inactive). The same measure for `O=C(c1cc(=O)c2ccccc2o1)N1CCN(c2ccccc2)CC1`: 13.7% (active); for `Cc1coc2c1c(C)cc1oc(=O)c(CC(=O)NCC(=O)N[C@H](C(=O)O)C(C)C)c(C)c12`: 2.83% (inactive); for `CCN1CCN(C(=O)Cn2nc(C)n3c(cc4c(OC)cccc43)c2=O)CC1`: -4.38% (inactive). As to `CCOC(=O)c1cc(C(=O)Nc2ccc(S(=O)(=O)Nc3ccc(OC)cc3)cc2)nn1C`, the inhibition was -1.42% (inactive). Take `CS(=O)(=O)N(CC(=O)N1CCOCC1)c1cccc(Cl)c1Cl`: the inhibition was 10.7% (inactive). The same measure for `O=C(C1CCC(C(=O)N2CCCC2)CC1)N1CCCC1` (stereo not drawn): -3.63% (inactive); for `COc1ccc(S(=O)(=O)c2c[nH]c(=S)[nH]c2=O)cc1Cl`: -1.78% (inactive).

Usually inhibition stands for the drop in the measured response relative to a control, in per cent.

Source of the values: PubChem BioAssay AID1706 (The Scripps Research Institute Molecular Screening Center, 2009).
